An excerpt weighted towards active compounds, which were near 1.7% of everything screened.
ALOX15B inhib = qHTS Assay for Inhibitors of 15-hLO-2 (15-human lipoxygenase 2). Polyunsaturated fatty acid lipoxygenase ALOX15B (Homo sapiens), O15296. purified 15hLO-2, xylenol orange hydroperoxide absorbance. Potency, µM (doses to about 57.1 µM), for inactives: at the highest dose activity change, negative = inhibition, usual class: inhibitors. actives 0.56% (n = 110,000); further: on the % scale 0 is the no-effect control and ±100 the full control effect; nearly all actives have a fitted effect of over 60% in size
Target sequence (O15296 whole entry, looked up): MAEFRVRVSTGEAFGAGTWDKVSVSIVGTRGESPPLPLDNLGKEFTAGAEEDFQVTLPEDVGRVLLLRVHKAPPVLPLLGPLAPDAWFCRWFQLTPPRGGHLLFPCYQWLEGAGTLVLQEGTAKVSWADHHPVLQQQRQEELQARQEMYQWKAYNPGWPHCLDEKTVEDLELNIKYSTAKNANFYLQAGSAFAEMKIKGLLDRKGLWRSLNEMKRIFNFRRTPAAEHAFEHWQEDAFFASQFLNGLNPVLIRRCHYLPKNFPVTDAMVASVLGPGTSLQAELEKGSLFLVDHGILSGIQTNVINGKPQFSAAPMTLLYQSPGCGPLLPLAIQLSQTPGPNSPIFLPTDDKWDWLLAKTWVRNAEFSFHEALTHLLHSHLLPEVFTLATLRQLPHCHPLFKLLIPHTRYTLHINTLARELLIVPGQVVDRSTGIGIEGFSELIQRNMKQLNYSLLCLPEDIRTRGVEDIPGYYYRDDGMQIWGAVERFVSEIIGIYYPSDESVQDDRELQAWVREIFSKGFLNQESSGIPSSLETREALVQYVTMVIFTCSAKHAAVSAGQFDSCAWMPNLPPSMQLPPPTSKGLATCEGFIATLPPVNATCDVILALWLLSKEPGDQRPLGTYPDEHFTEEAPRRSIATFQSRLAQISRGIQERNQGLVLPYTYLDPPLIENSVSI
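Read-out: hydroperoxide product oxidises ferrous iron, measured as xylenol orange complex via the 573-to-405 nm absorbance ratio after 30 min. Reaction: 50 nM enzyme, 15 min compound preincubation, 45 uM arachidonic acid, 90 min RT, Hepes pH 7.5 with Triton X-100.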
ERK AVP inh = qHTS Assay for Inhibitors of the ERK Signaling Pathway using a Homogeneous Screening Assay. HEK293-V1b, vasopressin-stimulated pERK AlphaScreen. Potency, µM (titrated, usually from 57.5 µM), for the others: top-dose activity, negative = inhibition, most hits filed as inhibitors. actives 0.99% (n = 72,000); further: on the % scale 0 is the no-effect control and ±100 the full control effect; nearly all actives have a fitted effect of over 55% in size
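Phosphorylated ERK1/2 detected via AlphaScreen bead proximity in lysates of V1b-expressing HEK293 cells given 25 nM vasopressin for 5 min after 30 min compound exposure (37 °C). AC50 from Hill equation; basal DMSO 0%, vasopressin 100%.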
15-hLO inh = qHTS Assay for Inhibitors of 15-hLO (15-human lipoxygenase). Polyunsaturated fatty acid lipoxygenase ALOX15 (Homo sapiens), P16050. purified 15hLO-1, xylenol orange hydroperoxide absorbance. Potency, µM (doses to about 57.1 µM), for inactives: at the highest dose activity change, negative = inhibition, actives largely listed as inhibitors. actives 1.4% (n = 74,000). AID 887, 2007; further: on the % scale 0 is the no-effect control and ±100 the full control effect; nearly all actives have a fitted effect of over 55% in size
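Purified human 15hLO-1 (40 nM final) in 25 mM Hepes pH 7.5, 0.01% Triton X-100 was preincubated with compound 15 min at room temperature, then reacted 6 min with 50 uM arachidonic acid; hydroperoxide detected by Fe-XO, 573/405 nm absorbance ratio.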
Casp7 inh = qHTS Assay for Allosteric/Competitive Inhibitors of Caspase-7 | P55210 | recombinant caspase-7, Ac-DEVD-AFC fluorescence rate | Potency, µM (highest dose often 57.5 µM), for inactives: at the top dose activity change, negative = inhibition, usual class: inhibitors | actives 0.02% (n = 75,000) | AID 889, 2007; active means well fitted inhibition curve with a large enough effect in the main read-out, with a control signal flat, not every such curve was filed as active; inconclusive means small, poorly fitted or top-dose-only effect, or a change in a side signal; further: % of control where 0% means no effect
Caspase-1 inhib = qHTS Assay for Allosteric/Competitive Inhibitors of Caspase-1; Potency, µM (doses to about 57.5 µM), without a hit: top-dose activity change, negative = inhibition, actives largely listed as inhibitors; AID 900, 2007; P29466; actives 0.03% (n = 75,000); Caspase-1 enzyme, Ac-WEHD-AFC fluorogenic rate;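 further: plate controls were vehicle for no effect and no substrate for full effect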
Starred values were filed as active, the others as inactive; [ ] = another dose, or the depositor's remark. Unless noted, the call rests on the fitted dose curve; in most records, active means well fitted curve in the direction sought with a large enough effect; inconclusive means small, poorly fitted or top-dose-only effect, or another doubt; inactive means no such curve, though single readings can be large; an effect the other way counts as inactive or inconclusive. Potency means the concentration at half of the fitted maximal effect.

How did CCCCCC[C@@H]([C@@H](C)O)n1cnc2c(N)ncnc21 do in these assays?
ALOX15B inhib: 2.5%; ERK AVP inh: -15.0%; 15-hLO inh: 12.6µM*; Casp7 inh: -1.9%; Caspase-1 inhib: 0.0%

Results for CC1CC(=O)c2cnc(NCC3CCCO3)nc2C1 (stereo unspecified) ?
ALOX15B inhib: -0.8%[2.29 µM]; ERK AVP inh: -15.9%; 15-hLO inh: 3.7%; Casp7 inh: -1.6%; Caspase-1 inhib: 0.6%

How did Oc1c(Br)cc(Br)cc1CN(Cc1cc(Br)cc(Br)c1O)C1CCCCC1 do in these assays?
ALOX15B inhib: -5.8%[11.4 µM]; ERK AVP inh: 7.5%[11.5 µM]; 15-hLO inh: -8.5%[11.4 µM]; Casp7 inh: -13.9%[11.5 µM]; Caspase-1 inhib: -3.1%[11.5 µM]

Results for ICCc1ccccc1 ?
ALOX15B inhib: -7.3%; ERK AVP inh: 44.2%; 15-hLO inh: 12.6µM*; Casp7 inh: -3.1%; Caspase-1 inhib: inconclusive

Results for C[C@@H]1O[C@@H](O)[C@@H](O)[C@H](O)[C@H]1O ?
ALOX15B inhib: -2.2%[11.4 µM]; ERK AVP inh: 9.2%[11.5 µM]; 15-hLO inh: -1.2%[11.4 µM]; Casp7 inh: 0.5%[11.5 µM]; Caspase-1 inhib: -1.7%[11.5 µM]

Results for COc1cc2ccc(=O)oc2c(OC)c1OC ?
ALOX15B inhib: -1.3%; ERK AVP inh: -6.8%; 15-hLO inh: 4.1%; Casp7 inh: -0.2%; Caspase-1 inhib: 0.2%

Results for Sc1ccc2ccccc2c1CNCc1ccccc1 ?
ALOX15B inhib: 5.2%[11.4 µM]; ERK AVP inh: -0.5%[11.5 µM]; 15-hLO inh: -14.9%[11.4 µM]; Casp7 inh: -1.3%[11.5 µM]; Caspase-1 inhib: -3.8%[11.5 µM]

What do the screens show for `O=C(Nc1nc(-c2nc3ccccc3s2)cs1)c1ccc(S(=O)(=O)N2CCOCC2)cc1`?
ALOX15B inhib: 3.0%; ERK AVP inh: 3.16µM*; 15-hLO inh: 16.8%; Casp7 inh: -6.6%; Caspase-1 inhib: -4.3%

How did c1csc(CNc2ncncc2-c2ccc3c(c2)OCO3)c1 do in these assays?
ALOX15B inhib: 4.0%; ERK AVP inh: 6.31µM*; 15-hLO inh: inconclusive; Casp7 inh: -0.6%; Caspase-1 inhib: 0.7%

What do the screens show for `CC1(C)CC(=O)C2=C(C1)OC(N)=C(C#N)C2C1CC=CCC1` (stereo unspecified)?
ERK AVP inh: -17.3%; 15-hLO inh: 31.6µM*; Casp7 inh: 0.6%; Caspase-1 inhib: 1.0%

How did CC(C)=CCc1c2c(c3occ(-c4ccc(O)c(O)c4)c(=O)c3c1O)C=CC(C)(C)O2 do in these assays?
ALOX15B inhib: -1.0%[11.4 µM]; ERK AVP inh: inconclusive; 15-hLO inh: 3.98µM*; Casp7 inh: inconclusive; Caspase-1 inhib: 0.0%[11.5 µM]

What do the screens show for `N#C/C(=C/c1ccc(N2CCCCCC2)o1)c1ccc(Cl)cc1`?
ALOX15B inhib: 7.94µM*

Results for C=Cc1c(C)c2cc3[nH]c(cc4nc(cc5nc(cc1[nH]2)C(C)=C5CCC(=O)O)C(CCC(=O)O)=C4C)c(C)c3C=C ?
ALOX15B inhib: 20µM*; ERK AVP inh: 407.7%; 15-hLO inh: inconclusive; Casp7 inh: -6.9%; Caspase-1 inhib: -7.1%
